Compound activity as filed in PubChem.
SENP7 inh = blocks the human protease SENP7. recombinant SENP7, Z-RLRGG-aminoluciferin luminescence, 40 min. inhibition, % at 5 µM. hit rate 1.5% among 330,000. AID 434973;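 active = inhibition above about 50% at the single test dose, limit read from the data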;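 also: plate controls were DMSO with enzyme for no effect and no enzyme buffer wells for full effect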
SENP8 block-1 = SENP8 (human) protease inhibition; Q96LD8; recombinant SENP8, Nedd8 substrate fluorescence; inhibition, % at 20 µM; hit rate 0.64% among 360,000; AID 602440; in the data active = inhibition mostly above about 40%, no sharp cut-off; inactive = mostly below about 27%
Target sequence (Q96LD8 whole entry, looked up): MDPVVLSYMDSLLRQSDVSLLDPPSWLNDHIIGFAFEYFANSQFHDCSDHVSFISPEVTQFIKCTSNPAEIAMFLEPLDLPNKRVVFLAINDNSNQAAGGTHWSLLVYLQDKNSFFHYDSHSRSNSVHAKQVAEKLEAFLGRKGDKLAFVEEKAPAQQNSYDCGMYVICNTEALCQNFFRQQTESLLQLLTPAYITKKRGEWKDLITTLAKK
PPC-1+TRAIL kill = compounds killing PPC-1 cancer cells with TRAIL present (potentiator screen, no TRAIL-free arm); PPC-1 cells + TRAIL, ATPLite viability luminescence; cell killing (% activity), % at 4 µM or 5 µM; hit rate 0.41% among 220,000; AID 1443;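 active = cell killing above 50% in the first pass at 4 µM, then a duplicate retest at 5 µM averaging 50% or more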;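 also: plate controls were cells with TRAIL plus DMSO for no effect and medium-only wells lacking cells for full effect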
C8 TRAIL sens = caspase-8 TRAIL sensitization | NB7+C8 cells + TRAIL, ATPlite viability luminescence | inhibition (viability loss, TRAIL sensitization), % at 10 µM | hit rate 1% among 360,000;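 active = compounds causing at least 50% loss of cell viability in the single-dose screen, relative to plate controls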
SENP6 inh = SENP6 protease inhibition; Q9GZR1; Recombinant SENP6 catalytic domain, aminoluciferin luminescence; hit rate 1.8% among 330,000; inhibition, % at 10 µM;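 active = inhibition above about 50% at the single tested dose, limit read from the data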;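 also: plate controls were DMSO wells with enzyme for no effect and DMSO wells lacking enzyme for full effect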
SENP8 block-2 = inhibitors of human SENP8 protease. purified SENP8, Z-RLRGG-aminoluciferin cleavage, luminescence. hit rate 1.2% among 330,000. inhibition, % at 10 µM; in the data active = inhibition above about 50%
SENP8 conf = confirmation of human SENP8 protease inhibitors | purified SENP8, Nedd8-AMC/pro-Nedd8 cleavage fluorescence, 30 min | inhibition, % at 25 µM | shares compounds with SENP8 block-1 | hit rate 15% among 1,400 | AID 624319; in the data active = inhibition mostly above about 39%, no sharp cut-off; inactive = mostly below about 34%
* marks the source's active call; other numbers are inactive results; x = no result shown. Sampled rows, rich in hits. Any-hit rate of the full collection: about 3%.

SMILES | SENP7 inh | SENP8 block-1 | PPC-1+TRAIL kill | C8 TRAIL sens | SENP6 inh | SENP8 block-2 | SENP8 conf
CC12CN(C(=O)c3cccc([N+](=O)[O-])c3)C3(C#N)CC1CCC23C (centres undefined) | 10.6 | 12.0 | x | 0.8 | -6.2 | -5.4 | x
CC(C)C[C@H](NC(=O)N1c2ccccc2NC(=O)[C@@H]1C(C)C)C(=O)N1CCC[C@@H]1C(=O)O | -16.2 | 55.7* | x | -26.8 | -21.1 | -20.3 | 8.1
COc1ccc(CNC(=O)C2CCN(S(=O)(=O)c3ccc4c(c3)N(C(C)=O)CCO4)CC2)cc1 | -2.4 | 11.4 | x | -18.2 | -4.7 | -3.2 | x
Cc1cc(C)c(NC(=O)COC(=O)c2ccc([N+](=O)[O-])s2)c(C)c1 | 24.1 | 28.2 | 16.4 | 6.5 | 15.2 | -14.6 | x
COc1cc(/C=C2\SC(=O)N(Cc3ccc(F)cc3)C2=O)cc([N+](=O)[O-])c1O | -4.3 | 40.5* | 17.7 | 6.0 | 7.3 | 7.2 | 20.7
COc1ccc(NC(=O)CN2CCc3ccccc3C2)cc1S(=O)(=O)N1CCOCC1 | -6.0 | 46.7* | 26.2 | 6.0 | 4.9 | -9.8 | 8.4
COc1cccc(C(=O)Nc2ccc(NC(C)=O)cn2)c1 | 9.4 | -3.1 | 1.4 | 0.5 | 3.9 | -4.2 | x
CCC(C)[C@H](NC(=O)N1CC(=O)Nc2ccccc21)C(=O)N[C@H](Cc1ccccc1)C(=O)O (some centres undefined) | -2.7 | 41.1* | x | -4.4 | -0.4 | -9.3 | -3.8
COc1cccc(CNC(=O)COC(=O)CCc2cc(OC)c(OC)c(OC)c2)c1 | 2.1 | 0.0 | x | -15.3 | -12.0 | -5.9 | x
CN(C)c1cc[n+](/C(C(=S)Nc2ccc(SC(F)F)cc2)=C(/[O-])c2ccccc2)cc1 | 11.3 | 43.5* | 10.1 | 20.8 | -11.3 | 1.1 | 23.4
O=c1[nH]c(-c2ccncc2)nc2ccccc12 | 4.6 | -0.4 | 6.9 | 15.9 | -5.8 | -2.2 | x
O=C(O/N=C\c1ccc(N2CCCCC2)c([N+](=O)[O-])c1)c1ccc(Cl)cc1Cl | -12.4 | 49.4* | 10.1 | -3.6 | -12.3 | -18.6 | 4.8
CCN(CC)c1ccc(N=Cc2ccccc2[N+](=O)[O-])cc1 | 7.1 | 66.4* | 57.4* | -2.8 | 28.4 | -7.0 | 31.0
CCOC(=O)c1c(C)n(C)c2ccc(OC(=O)c3ccco3)cc12 | 5.7 | 21.6 | 4.7 | -15.6 | -5.1 | 2.7 | x
COc1cc(C(c2c(C)[nH][nH]c2=O)c2c(C)[nH][nH]c2=O)ccc1OS(=O)(=O)c1ccc(C)cc1 | 1.2 | 56.4* | 11.0 | -10.6 | 17.5 | -6.7 | 37.9
COc1cc(N(C)C)c([N+](=O)[O-])cc1C(=O)NC(C)CNc1ccc([N+](=O)[O-])cc1Cl (centres undefined) | -8.5 | 41.8* | 7.5 | -3.8 | -22.1 | -13.3 | 26.0
CC(Sc1ccccc1)C(=O)NNC(=O)c1csc(N2CCOCC2)n1 (centres undefined) | -3.0 | 1.8 | x | -9.5 | -4.1 | -6.9 | x
CC(C)(C)OC(=O)NCCCCCNC(=O)c1nc[nH]c1C(=O)N1CCc2ccccc2C1 | -6.8 | 47.9* | x | -5.4 | -4.6 | -14.4 | 56.8*
CCOc1ccc(N2Nc3n[nH]c(N)c3N2)cc1 | -0.9 | 49.0* | -1.0 | -6.6 | 16.3 | -18.1 | 34.9
CCCCCCCCCC(=O)OCC(O)CO (centres undefined) | -9.0 | 3.0 | 11.7 | 7.3 | 1.2 | -3.3 | x
O=C(Nc1cccc2ccccc12)c1cc2c(cc1Br)OCO2 | -0.9 | 13.7 | -2.3 | -8.2 | -8.4 | -0.3 | x
COc1ccc(-n2c(C)cc(/C=C3\C(=O)NN(c4ccccc4)C3=O)c2C)cc1 | 13.7 | 19.1 | 27.9 | 12.4 | 38.2 | 27.6 | x
COc1ccc(-n2nc(C)cc2N)cc1 | -6.2 | 17.9 | 10.8 | -19.0 | -6.7 | -7.9 | x
COC(=O)CCCC1=CC2=C(c3ccccc3)C(=O)C(C)(OC(=O)C3CCCC3)C(=O)C2=CN1C1CCCCC1 (centres undefined) | -12.2 | 43.6* | 15.6 | -3.7 | 1.3 | -14.0 | 49.0*
CCOc1ccc(NC(=O)CCNC(=O)C2CCN(S(=O)(=O)c3ccccc3)CC2)cc1 | 14.6 | 8.7 | x | -17.4 | -2.1 | -2.4 | x
O=C1N=C(N2CCOCC2)S/C1=C1\C(=O)N(Cc2ccccc2)c2ccccc21 | -8.9 | 16.0 | 25.4 | -0.7 | 47.7 | -3.1 | x
COc1ccc(OC)c(N(CC(=O)NN=C2CCN(C)CC2)S(=O)(=O)c2ccccc2)c1 | 10.5 | 0.1 | x | 6.3 | -11.6 | 3.3 | x
O=C(COC(=O)c1ccc2c(c1)OCCO2)NCc1ccc(Cl)cc1 | x | 20.4 | x | -16.7 | x | x | x
